Many of the other results were omitted from the sample, so hits are more common in it than they were.
SF-1 inh: SF-1 (human) inhibition; 0.55% of 65,000 active; inhibition, % at 10 µM; CHO-K1 Gal4-SF-1 LBD luciferase reporter; AID 525;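 active = inhibition above the mean inhibition of all tested compounds plus 3 SD, cut at about 48% in these data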
Large screens that a line does not name were inactive.

Cc1cc(N2CCN(c3nc4ccccc4s3)CC2)n2ncnc2n1	SF-1 inh 55
CC(=O)N=C(N)Sc1nc2ccccc2[nH]1	none
CCC1C(=O)n2nc(-c3ccccc3)cc2N=C1C (stereo unspecified)	none
O=C(Cn1c(=O)sc2ccccc21)NCCOc1ccccc1F	none
COc1ccccc1NC(=O)C1=C(C)Nc2nc(CCCO)nn2C1c1ccc2c(c1)OCO2 (stereo unspecified)	none
CCOC(=O)CSC(CC)C(=O)Nc1nnc(CC)s1 (stereo unspecified)	none
COc1ccc2cc(CCNC(=O)C3CC3)c(=O)[nH]c2c1	none
C=CCn1c(=O)[nH]c2cc(C(=O)N3CCN(c4ccc(C(C)=O)cc4)CC3)ccc2c1=O	none
CCCCCOC(=O)c1[nH]c2c(c1C)C(=O)CC(c1ccco1)C2 (stereo unspecified)	SF-1 inh 57
Clc1ccc(-c2nnc(NC3=NCCCCC3)o2)cc1	SF-1 inh 58
CC(=O)c1ccc(N2CCN(C(=O)c3cc4c(=O)n(C)c5ccccc5c4n3C)CC2)cc1	none
Cc1nc2ccc(NC(=O)Cc3cccs3)cc2s1	none
O=C(O)c1cccc(COc2ccccc2Cl)c1	SF-1 inh 94
CSc1nc(C)cc(OCNC(=O)c2cccs2)n1	none
CCn1cc(Br)c(C(=O)Nc2cccc(SC)c2)n1	none
Cc1sc(NC(=O)c2ccco2)c(C(c2cccnc2)N2CCN(c3ccc(F)cc3)CC2)c1C (stereo unspecified)	SF-1 inh 48
COc1ccc(NC(=O)c2cc3ccccc3o2)cc1	none
C=CCn1c(C)cc(C(=O)CSc2nnc(Cc3ccccc3)o2)c1C	none
CC1CCCN(c2ccc(C(=O)NCC3CCCO3)cn2)C1 (stereo unspecified)	none
O=C(OC(C(=O)NCc1cccs1)c1ccccc1Cl)c1ccco1 (stereo unspecified)	none

Screens (PubChem BioAssay)
